We go through 17 compounds from PubChem BioAssay AID2603 (Johns Hopkins Ion Channel Center, 2010).

Results with a measured potency or affinity are listed apart. Activity calls are given as the source filed them.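 How the source made its calls: active means a compound that raises KCNQ2 potassium channel current at -35 mV at one or more tested doses; inactive means no rise at any dose.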

In this test the target is Potassium voltage-gated channel subfamily KQT member 2 (Rattus norvegicus) (UniProt O88943). Description: KCNQ2 channel potentiators, dose response, mechanism study for KCNQ2 potentiator project, cell-based, automated electrophysiology (AID 2603). To be noted: KCNQ2-CHO cells, automated patch clamp current potentiation; at 30 µM (top of the series).
Chain of Potassium voltage-gated channel subfamily KQT member 2 (Rattus norvegicus) (O88943 whole entry, looked up): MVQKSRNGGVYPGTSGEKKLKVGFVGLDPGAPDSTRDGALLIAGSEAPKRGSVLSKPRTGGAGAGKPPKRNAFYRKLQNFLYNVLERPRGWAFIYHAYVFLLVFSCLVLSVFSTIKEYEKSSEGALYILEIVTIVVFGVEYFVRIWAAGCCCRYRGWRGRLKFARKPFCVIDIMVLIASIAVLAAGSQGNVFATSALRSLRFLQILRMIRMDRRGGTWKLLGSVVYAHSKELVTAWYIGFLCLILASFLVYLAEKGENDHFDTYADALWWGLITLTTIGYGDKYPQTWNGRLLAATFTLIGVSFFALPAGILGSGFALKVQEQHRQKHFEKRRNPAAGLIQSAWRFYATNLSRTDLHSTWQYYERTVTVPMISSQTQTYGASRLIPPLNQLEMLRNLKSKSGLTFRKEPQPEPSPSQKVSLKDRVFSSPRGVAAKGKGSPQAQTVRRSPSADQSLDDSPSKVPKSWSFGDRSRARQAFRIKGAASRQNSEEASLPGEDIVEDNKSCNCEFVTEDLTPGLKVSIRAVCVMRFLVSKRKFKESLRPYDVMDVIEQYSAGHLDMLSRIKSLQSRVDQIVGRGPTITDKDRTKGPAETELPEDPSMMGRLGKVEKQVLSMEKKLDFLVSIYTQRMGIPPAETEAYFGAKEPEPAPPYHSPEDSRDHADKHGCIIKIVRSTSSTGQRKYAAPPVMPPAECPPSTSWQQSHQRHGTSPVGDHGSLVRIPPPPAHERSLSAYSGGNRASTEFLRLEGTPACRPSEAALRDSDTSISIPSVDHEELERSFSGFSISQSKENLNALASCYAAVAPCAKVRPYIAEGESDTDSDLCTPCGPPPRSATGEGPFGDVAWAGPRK
Turning to `COc1ccc(C(=O)CCS(=O)(=O)c2ccc(F)cc2)cc1OC`, the result was inactive.

For `CC1=C(C)/C(=N\OS(=O)(=O)c2ccccc2)C=CC1=O`, the result was inactive.

`O=c1c(O)c(-c2cccs2)oc2ccc(Cl)cc12`: the outcome was inactive.

On to `O=C(Cc1ccccc1)Nc1cccc(N2CCCC2)c1`, for which the outcome was inactive.

`CCC(O)(CC)C(=O)N(Nc1ccc(C)cc1)c1ccc(C)cc1`: the potentiation was determined as 62.7.

For the compound `O=C(O)c1cc(NN=C2c3ccccc3-c3ccccc32)ccc1Cl`, the potentiation amounted to 81.9.

As to `CCCCCC/C(C)=C1/SC(=S)NC1=O`, the outcome was inactive.

Take `CC(C)c1ccc2nc(NC(=O)C3CC3)sc2c1`: the result was inactive.

Regarding `Cc1ccc(C(C2=C(O)CC(C)(C)CC2=O)C2C(=O)CC(C)(C)CC2=O)o1` (configuration not stated), the outcome was inactive.

In the case of `Nc1cc(N2CCCCC2)c(Cl)cc1[N+](=O)[O-]`, the outcome was inactive.

As for `CC1=C(C(=O)OCC2CCCCC2)C(c2cccc(O)c2)NC(=O)N1` (configuration not stated), the potentiation was 57.

For `CC1(C)CCc2cc(-c3ccn(S(=O)(=O)c4ccccc4Cl)n3)ccc2O1`, the result was inactive.

For the compound `Cc1nn(-c2cccc(C(F)(F)F)c2)c(Cl)c1/C=N/Nc1cccc(C(=O)O)c1`, the outcome was inactive.

On to `S=C(NCCc1cccc(Cl)c1)NCc1ccccc1`, for which the result was inactive.

With `Oc1c(Br)cc(Br)cc1C=Nc1ccc2[nH]ncc2c1`, the result was inactive.

As to `COc1cc(C)c(C(=O)Oc2cc(C)c(C(=O)O)c(O)c2)c(O)c1`, the potentiation was determined as 72.4.

`Cc1ccc(C(=O)NC2(O)C(=O)c3ccccc3C2=O)cc1C`: the result was inactive.
